Experimental data from the supplement of paper PMC13380429.

System: Vero E6 infected with SARS-CoV-2
Assay: inhibition of SARS-CoV-2 cytopathic effect; higher = more antiviral protection, active = above 15
Conditions: 48 h

Row | SMILES | inhibition of SARS-CoV-2 cytopathic effect (1 nM) | inhibition of SARS-CoV-2 cytopathic effect (8.33 nM) | inhibition of SARS-CoV-2 cytopathic effect (100 nM) | inhibition of SARS-CoV-2 cytopathic effect (833.33 nM) | inhibition of SARS-CoV-2 cytopathic effect (10000 nM)
1 | CN(CCOP(=O)(O)O)C(=N)N [creatinol-phosphate] | -1.02% (inactive) | 2.42% (inactive) | 0.89% (inactive) | -2.46% (inactive) | -1.58% (inactive)
2 | Cc1nnc(-c2ccc3occ(-c4ccc([S+](C)[O-])cc4)c3c2)o1 (stereo not given) | 0.61% (inactive) | 0.11% (inactive) | -1.48% (inactive) | 1.56% (inactive) | 8.77% (inactive)
3 | CC(C)OC(=O)C1=CN(C(=O)c2ccc(F)c(F)c2)CC(C)(C)c2c1[nH]c1ccccc21 | -2.29% (inactive) | -1.15% (inactive) | -3.38% (inactive) | -4.11% (inactive) | -3.87% (inactive)
4 | O[C@@H]1[C@H](O)[C@@H](CCl)O[C@H]1n1cnc2c(NC3CC4CCC3C4)ncnc21 (mixture of isomers) [5'-chloro-5'-deoxy-ENBA-(+/-)] | -4.47% (inactive) | -2.02% (inactive) | 0.3% (inactive) | 3.77% (inactive) | -3.73% (inactive)
5 | C[C@@H]1O[C@@H](OC[C@H]2O[C@@H](Oc3c(-c4ccc(O)c(O)c4)oc4cc(O)cc(O)c4c3=O)[C@H](O)[C@@H](O)[C@@H]2O)[C@H](O)[C@H](O)[C@H]1O [rutin] | 1.54% (inactive) | 1.59% (inactive) | 5.75% (inactive) | 0.96% (inactive) | -5.92% (inactive)
6 | Oc1cc2c(cc1O)CN(C(=S)NCCc1ccc(Cl)cc1)CCC2 [capsazepine] | -5.03% (inactive) | -2.95% (inactive) | -0.11% (inactive) | -0.65% (inactive) | 3.42% (inactive)
7 | C[C@@]1(O)[C@H](O)[C@@H](CO)O[C@H]1n1cnc2c(NC3CCCC3)nc(Cl)nc21 | 1.63% (inactive) | 2.06% (inactive) | 1.32% (inactive) | 0.53% (inactive) | -0.13% (inactive)
8 | CCOC(=O)OC(C)OC1=C(C(=O)Nc2ccccn2)N(C)S(=O)(=O)c2ccccc21 (stereo not given) [ampiroxicam] | 1.01% (inactive) | -0.58% (inactive) | 1.16% (inactive) | 2.1% (inactive) | 2.74% (inactive)
9 | CC(=O)N1CCN(C)CC1 [1-acetyl-4-methylpiperazine] | 4.74% (inactive) | 3.75% (inactive) | 3.95% (inactive) | 4.36% (inactive) | -0.21% (inactive)
10 | CC(C)OC(=O)N1CCC(Oc2ncnc3c2cnn3-c2ccc(S(C)(=O)=O)cc2F)CC1 | -4.65% (inactive) | -1.23% (inactive) | 2.78% (inactive) | -0.97% (inactive) | -1.25% (inactive)
11 | CC(C)CNc1ccnc(NCc2csc(-c3ccccc3)n2)n1 | 0.06% (inactive) | 1.07% (inactive) | 0.03% (inactive) | 0.39% (inactive) | -2.77% (inactive)
12 | Clc1ccc(CSC(Cn2ccnc2)c2ccc(Cl)cc2Cl)cc1 (stereo not given) [sulconazole] | -1.13% (inactive) | 2.09% (inactive) | 0.76% (inactive) | -1.38% (inactive) | -0.46% (inactive)
13 | Cc1ccccc1OCC(O)CO (stereo not given) [mephenesin] | -1% (inactive) | 0.27% (inactive) | 0.3% (inactive) | -0.01% (inactive) | 1.77% (inactive)
14 | CCc1ccccc1OC[C@@H](O)CN[C@H]1CCCc2ccccc21 | -1.78% (inactive) | -0.44% (inactive) | -3.44% (inactive) | -0.6% (inactive) | -4.25% (inactive)
15 | OC(c1cc(C(F)(F)F)nc2c(C(F)(F)F)cccc12)C1CCCCN1 (stereo not given) [mefloquine] | -1.64% (inactive) | 0.59% (inactive) | -0.03% (inactive) | -3.31% (inactive) | 73.3% (active)
16 | CC(=O)OCC(=O)[C@H]1CC[C@H]2[C@@H]3CCC4=CC(=O)CC[C@]4(C)[C@H]3CC[C@]12C [deoxycorticosterone-acetate] | -2.24% (inactive) | 0.58% (inactive) | -1.58% (inactive) | -4.23% (inactive) | -0.48% (inactive)
17 | CN[C@@H](C)C(=O)N[C@H](C(=O)N1CCC[C@H]1C(=O)Nc1snnc1-c1ccccc1)C1CCCCC1 | 0.62% (inactive) | -0.64% (inactive) | -0.23% (inactive) | -0.79% (inactive) | -5.99% (inactive)
18 | CC(=O)N1CCN(CCOc2ccc(C3CCN(C4=Nn5c(nnc5C(F)(F)F)CC4)CC3)cc2)CC1 | 0.09% (inactive) | 1.43% (inactive) | 0.26% (inactive) | 1.65% (inactive) | 1.88% (inactive)
19 | CC[C@H](C)[C@@H]1NC(=O)[C@H](Cc2ccc(O)cc2)NC(=O)[C@@H](N)CSSC[C@@H](C(=O)N2CCC[C@H]2C(=O)N[C@@H](CC(C)C)C(=O)NCC(N)=O)NC(=O)[C@H](CC(N)=O)NC(=O)[C@H](CCC(N)=O)NC1=O [oxytocin] | 5.14% (inactive) | 3.79% (inactive) | 3.52% (inactive) | 0.66% (inactive) | -0.57% (inactive)

Row | SMILES | inhibition of SARS-CoV-2 cytopathic effect (1 nM) | inhibition of SARS-CoV-2 cytopathic effect (8.33 nM) | inhibition of SARS-CoV-2 cytopathic effect (100 nM) | inhibition of SARS-CoV-2 cytopathic effect (833.33 nM) | inhibition of SARS-CoV-2 cytopathic effect (10000 nM)
20 | CN1[C@@H]2CC[C@H]1C[C@@H](OC(=O)[C@H](CO)c1ccccc1)C2 [hyoscyamine] | 1.06% (inactive) | -0.12% (inactive) | 0.93% (inactive) | -0.12% (inactive) | -0.51% (inactive)
21 | CC1=C(C(=O)OC2CCCCC2)C(c2ccc([N+](=O)[O-])cc2)C2=C(CC(C)(C)CC2=O)N1 (stereo not given) | -1.14% (inactive) | -1.2% (inactive) | -1.86% (inactive) | 1.14% (inactive) | 23.1% (active)
22 | COc1ccc(NC(=O)c2ccc(-c3ccc(-c4noc(C)n4)cc3C)cc2)cc1N1CCN(C)CC1 | 4.92% (inactive) | 6.46% (inactive) | 0.49% (inactive) | -1.73% (inactive) | 36.7% (active)
23 | O[C@@H](CN1CCC(Cc2ccc(F)cc2)CC1)c1ccc(Cl)cc1 (racemic) [eliprodil] | 0.81% (inactive) | 0.95% (inactive) | 0.19% (inactive) | 2.59% (inactive) | -0.42% (inactive)
24 | CC(=O)NC[C@H]1CN(c2ccc(N3CCN(C(=O)CO)CC3)c(F)c2)C(=O)O1 [eperezolid] | -1.15% (inactive) | -0.41% (inactive) | -0.04% (inactive) | 0.64% (inactive) | 0.19% (inactive)
25 | C[C@@H]1C[C@H]2[C@@H]3C[C@H](F)C4=CC(=O)C=C[C@]4(C)[C@@]3(F)[C@@H](O)C[C@]2(C)[C@@]1(O)C(=O)COC(=O)C(C)(C)C [flumethasone-pivalate] | -0.06% (inactive) | -2.13% (inactive) | -1.68% (inactive) | -1.81% (inactive) | 6.04% (inactive)
26 | Cn1cc(C(=O)OCC2CCN(CCNS(C)(=O)=O)CC2)c2ccccc21 | -2.5% (inactive) | 4.63% (inactive) | 5.3% (inactive) | 6.93% (inactive) | -0.18% (inactive)
27 | COc1cccc(OC)c1-c1ccc(C[C@H](NC(=O)c2c(Cl)cccc2Cl)C(=O)O)cc1 | 0.68% (inactive) | 2% (inactive) | 0.48% (inactive) | 1.89% (inactive) | 1.23% (inactive)
28 | Cc1c(C(=O)NC2CCCCC2)sc2nc3ccc(N)cc3n12 | 0.16% (inactive) | -2.6% (inactive) | -1.92% (inactive) | -0.52% (inactive) | 0.2% (inactive)
29 | Cc1c(NC(=O)N2CCOCC2)ccc2c1c1ccccc1n2C(C)C | 0.94% (inactive) | -0.34% (inactive) | -2.07% (inactive) | 2.48% (inactive) | 0.62% (inactive)
30 | FC(F)(F)c1ccc(/C=C/c2nc(COc3ccc(CCCCn4ccnn4)cc3)co2)cc1 [mubritinib] | 2.13% (inactive) | 1.62% (inactive) | 2.58% (inactive) | 3.2% (inactive) | 1.47% (inactive)
31 | COc1[nH]c2ccc(F)cc2c1C(=O)OCC1CCN(CCNS(C)(=O)=O)CC1 | 2% (inactive) | 2.46% (inactive) | 0.98% (inactive) | 0.39% (inactive) | 1.56% (inactive)
32 | CCCN(CCC)C(=O)C(CCC(=O)O)NC(=O)c1ccccc1 (stereo not given) [proglumide] | 2.27% (inactive) | -2.46% (inactive) | -0.81% (inactive) | 2.34% (inactive) | -1.09% (inactive)
33 | NC(=O)N1c2ccccc2CC(=O)c2ccccc21 [oxcarbazepine] | 0.74% (inactive) | 3.71% (inactive) | 4.19% (inactive) | -0.85% (inactive) | 4.57% (inactive)
34 | Cc1ccc(O)c([C@H](CCN(C(C)C)C(C)C)c2ccccc2)c1 [tolterodine] | 2.11% (inactive) | 1.62% (inactive) | 1.96% (inactive) | -3.34% (inactive) | -2.67% (inactive)
35 | COc1cc(C(=O)NS(=O)(=O)c2ccccc2C)ccc1Cc1cn(C)c2ccc(NC(=O)OC3CCCC3)cc12 [zafirlukast] | -1.22% (inactive) | -0.73% (inactive) | 0.48% (inactive) | 0.88% (inactive) | -2.73% (inactive)
36 | C=CC[C@]1(O)CC[C@H]2[C@@H]3CCC4=CC(=O)CCC4=C3C=C[C@@]21C [altrenogest] | -0.68% (inactive) | -1.12% (inactive) | -0.94% (inactive) | 0.13% (inactive) | 4.81% (inactive)
37 | CC(C)(C)[C@H]1CC[C@H](CC2=C(O)C(=O)c3ccccc3C2=O)CC1 [buparvaquone] | 1.01% (inactive) | 3.57% (inactive) | 2.36% (inactive) | 0.32% (inactive) | -5.12% (inactive)
38 | Cc1nnc(C[C@@H]2C=C(c3ccc(Cl)cc3)c3ccccc3-n3c(C)nnc32)o1 | 1.71% (inactive) | 0.46% (inactive) | 2.65% (inactive) | -4.91% (inactive) | -11.7% (inactive)
